Common to all, as to assay: NCI-60 one-dose screen, 48 h (100 = growth as untreated, 0 = no growth, -100 = all killed)
Holding throughout (conditions): 10 µM unless noted

Assay [1] concerns T-47D breast.
Assay [2] has as its system BT-549 breast.
Assay [3] concerns SW-620 colon.
The test system of assay [4] is MCF7 breast.
The test system of assay [5] is HCT-116 colon.
Assay [6] relates to KM12 colon.
Assay [7] deals with HCC-2998 colon.
For assay [8], the system named is MDA-MB-435 melanoma.

About 83,000 compounds went through this panel and 20% of them were active in at least one assay; those are over-represented in the sample as a whole.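 Cell lines were cultured in 96-well plates, exposed to a single compound concentration, and assessed for percent growth 48 hours later.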 Values without a mark were called inactive. Calls of active or inactive are those of the source. How the source made its calls: active means growth percent below 10; inactive means the rest.

Regarding `O=c1oc2c(C(F)(F)F)cccc2cc1-c1csc(Nc2ccc(OCCF)cc2)n1`, the growth in assay [1] is 71.1%; in assay [2], 31.5%; in assay [3] it was 26.1%; in assay [4], 15.3%; in assay [5] it was -26.3% (active); in assay [6] it was 2.28% (active).
On to `COc1ccc(-n2nc(C)c3c(Oc4ccc(NC(=O)Nc5c(Cl)cccc5Cl)cc4)ncnc32)cc1`, for which the growth in assay [1] is 87.4%; in assay [2], 117%; in assay [3] it was 95.7%; in assay [4], 96.4%; in assay [5] it was 109%; in assay [7] it was 100%. For the same compound, the growth in assay [6] was 100%.
Take `CN(C)S(=O)(=O)c1cccc(-c2nc3sc4c(c3c(=O)[nH]2)CCCC4)c1`: the growth in assay [1] is -22.1% (active); in assay [2] it was 31.9%; in assay [3] it was 13.7%; in assay [4], 53.4%; in assay [5] it was -41.3% (active); in assay [7] it was -50.5% (active). Further, in assay [6], the growth was 43.9%.
With `COc1cc(/C=C/c2cc(/C=C/c3ccc(O)c(OC)c3)n(-c3c(Cl)cccc3Cl)c(=O)n2)ccc1O`, the growth was 24.1% in assay [1]; 15.2% in assay [2]; 10.4% in assay [3]; 13.7% in assay [4]; 4.63% (active) in assay [5]; 41.8% in assay [7]. In assay [6], the growth is 12.1%.
For `Cc1cc2nc(NC(=O)CN3CCN(CCN4C(=O)c5cccc6cccc(c56)C4=O)CC3)sc2cc1C`, the growth in assay [1] was 83.9%; in assay [2] it was 86.1%; in assay [3] it was 96%; in assay [4] it was 74.8%; in assay [5], 74.7%; in assay [7], 101%. Besides, the growth in assay [6] is 92.5%.
Regarding `CCn1c(Cc2ccccc2Nc2c(Cl)cccc2Cl)nnc1SCC(=O)NN1C(=O)/C(=C/c2cc(OC)c(O)c(OC)c2)SC1=S`, the growth was 24.4% in assay [1]; -46.5% (active) in assay [8]; 21.2% in assay [3]; 16.9% in assay [4]; 11.5% in assay [5]; 56.9% in assay [7]. Besides, the growth in assay [6] was 18%.
In the case of `COc1ccc(NC2=C(Sc3nc(C)cc(C)n3)C(=O)N(Cc3ccccc3)C2=O)cc1Cl`, the growth is 41.9% [30 µM] in assay [1]; 86.6% [30 µM] in assay [8]; 88.7% [30 µM] in assay [3]; 48.4% [30 µM] in assay [4]; 76.9% [30 µM] in assay [5]; 99.2% [30 µM] in assay [6].
As to `NC1=C(Cl)C(=O)c2ccc(S(N)(=O)=O)cc2C1=O`, the growth in assay [1] was -46.1% (active); in assay [8] it was -86.8% (active); in assay [3] it was -77.9% (active); in assay [4], -49.5% (active); in assay [5] it was -90.1% (active); in assay [7], -97.1% (active). For the same compound, the growth in assay [6] is -72.1% (active).
`COc1ccc(C(=O)c2sc3nc(C)cc(C)c3c2N)cc1OC`: the growth in assay [2] was 93.2%; in assay [8], 91.8%; in assay [3] it was 99.5%; in assay [4] it was 84%; in assay [5], 87%; in assay [7], 99.1%. The growth in assay [6] was 94.3%.
Take `NC(=O)c1cc(Cl)ccc1NC(=O)/C=C/c1ccccc1`: the growth was 14.9% in assay [1]; -13.3% (active) in assay [8]; 26.1% in assay [3]; 10.9% in assay [4]; 29.2% in assay [5]; 60.1% in assay [7]. Moreover, in assay [6], the growth was 9.48% (active).
For the compound `COc1ccc(C(=O)c2sc3nc4c(c(-c5cccnc5)c3c2N)CCCC4)cc1OC`, the growth in assay [2] is 74.6%; in assay [8], 91.7%; in assay [3], 107%; in assay [4] it was 90.2%; in assay [5], 88.2%; in assay [7], 110%. In addition, the growth in assay [6] was 76.3%.
Turning to `N=C(N)c1ccc(-c2ccc(-c3ccc4ccccc4c3)s2)s1`, the growth in assay [1] was 7.01% (active); in assay [8], 11.3%; in assay [3], -70.9% (active); in assay [4], -66.7% (active); in assay [5], -70.5% (active); in assay [7], -69.1% (active). Besides, the growth in assay [6] was -27.2% (active).
`CC(C)CC1C(=O)N2CCC[C@H]2C2(O)O[C@](NC(=O)C3C=C4c5cccc6[nH]c(Br)c(c56)C[C@H]4N(C)C3)(C(C)C)C(=O)N12` (some centres undefined): the growth in assay [1] is 47.2%; in assay [8], 62.8%; in assay [3], 52.3%; in assay [4], 39.7%; in assay [5], 36.1%; in assay [7], 89.1%. In addition, the growth in assay [6] was 40.3%.
As to `O=C(Nc1cccc2[nH]c(C(F)(F)F)nc12)c1ccc(-n2cnnn2)cc1`, the growth is 63% in assay [2]; 105% in assay [8]; 104% in assay [3]; 96.2% in assay [4]; 96% in assay [5]; 116% in assay [7]. For the same compound, in assay [6], the growth was 72.7%.
In the case of `COc1cccc(/C=C2\SC(=Nc3ccc(NC(C)=O)cc3)NC2=O)c1OC`, the growth is 89.2% in assay [1]; 92% in assay [3]; 92.6% in assay [4]; 98% in assay [5]; 101% in assay [7]; 89.4% in assay [6].
Consider `Clc1ccc2c(NCCCNc3nc(-n4ccnc4)nc4ccccc34)ccnc2c1`, for which the growth in assay [1] was 70.3%; in assay [8], 92.6%; in assay [3], 89.8%; in assay [4] it was 76.5%; in assay [5] it was 88.3%; in assay [7], 106%. Also, the growth in assay [6] is 88.5%.
